# Assay results from PubChem BioAssay (EPA / NIEHS).
# Inconclusive results are not listed. Calls of active or inactive are those of the source. The calls were made as follows, unless noted: active = hit-call score of the fitted dose curve at least 0.9, where 1 is the maximum; inconclusive = response in the unintended direction; inactive = score below 0.9.
# Tests used:
# [1] = tested on: Thyroperoxidase (TPO), gene 54314; assay: CCTE_Simmons_AUR_rTPO: CCTE's Amplex UltraRed Assay for Thyroperoxidase (TPO) Inhibition, Simmons Lab (AID 2283662);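 as to AC50: potency for loss of signal meaning inhibition of peroxidase activity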
# How it was run: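 Endpoint is decreased Amplex UltraRed fluorescence after a 30-min, 37C reaction of rat thyroid microsomes with 300 uM H2O2. Eight test concentrations (5 nM–87.5 uM final) in 0.5% DMSO, three biological replicates each.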
# [2] = CCTE_Simmons_CellTiterGLO_HEK293T: Viability Assessment in CCTE's Assays for Thyroperoxidase (TPO) Inhibition, Simmons Lab (AID 2283665);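 as to AC50: cells exposed to compound for 24 h before readout; actives reduce ATP signal below DMSO vehicle meaning cytotoxicity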
# How it was run: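 Luminescent ATP readout (CellTiter-Glo, 20 min at room temperature) after 24 hr exposure of HEK293T cells to 5 nM–87.5 uM final compound; signal loss relative to DMSO vehicle indicated cytotoxicity; dichlone titrated as positive control.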
# [3] = Tanguay_ZF_120hpf_TRUN_legacy: (Legacy) Oregon State University Tanguay Lab 120 Hour Post-fertilization zebrafish Assay for Truncated Body (AID 2283655)
# How it was run: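 Truncated body is recorded as a binary endpoint at 120 hpf by brightfield imaging of wild-type 5D larvae. Exposure runs statically from 6 hpf at 28C with 0.64% DMSO; embryos dying earlier are not scored.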
# [4] = Tanguay_ZF_120hpf_NC_legacy: (Legacy) Oregon State University Tanguay Lab 120 Hour Post-fertilization zebrafish Assay for Notochord and Tail Malformation (AID 2283656)
# Method: (§1) Tanguay_ZF_120hpf_legacy is a whole embryo, multiplexed endpoint assay using zebrafish larvae exposed for 120 hours post fertilization on a 96-well plate.Tanguay_ZF_120hpf_NC_legacy is one of one assay component(s) measured or calculated from the Tanguay_ZF_120hpf_legacy assay. It is designed to make measurements of zebrafish development as detected with brightfield microscopy of developing zebrafish embryos.Data from the assay component Tanguay_ZF_120hpf_NC_legacy was analyzed into 1 assay endpoints. This assay endpoint, Tanguay_ZF_120hpf_NC_legacy, was analyzed in the positive analysis fitting direction relative to DMSO as the negative control and baseline of activity. Using a type of morphology reporter, gain-of-signal activity can be used to understand changes in developmentals as they relate to the whole embryo. To generalize the intended target to other relatable targets, this assay endpoint is annotated to the zebrafish development intended target family, where the subfamily is embryonic notochord morphogenesis.
# (§2) Zebrafish husbandry: Tropical 5D wild-type adult zebrafish were housed in at an approximate density of 1000 per 100 gallon tank at the Sinnhuber Aquatic Research Laboratory, Oregon State University, Corvallis, OR. […] At 24 hpf, embryos were assessed for photomotor response using a custom photomotor response analysis tool (PRAT) and for developmental toxicity endpoints (MO24: mortality at 24 hpf, DP: developmental progression, SM: spontaneous movement, and NC: notochord distortion). At 120 hpf, locomotor activity was measured using Viewpoint Zebralab and assessed for 18 endpoints. Zebrafish acquisition and analysis program (ZAAP), a custom program designed to inventory, acquire, and manage zebrafish data, was used to collect developmental endpoints as either present or absent (i.e., binary responses were recorded). If mortality occurred for an embryo (at either 24 or 120 hpf), the non-mortality endpoints were not measured.
# [5] = Tanguay_ZF_120hpf_TR_legacy: (Legacy) Oregon State University Tanguay Lab 120 Hour Post-fertilization zebrafish Assay for Touch Response (AID 2283667)
# How it was run: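 Binary touch-response endpoint in larvae at 120 hpf after static waterborne exposure from embryo stage (28°C, 0.64% DMSO vehicle, 5 uM trimethyltin chloride as positive control); embryos dead at 24 or 120 hpf excluded; fitted as gain versus DMSO.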
# [6] = Tanguay_ZF_120hpf_ActivityScore_legacy: (Legacy) Oregon State University Tanguay Lab 120 Hour Post-fertilization zebrafish Assay Score for Activity (AID 2283742)
# Method: as §1, with “96-well plate.Tanguay_ZF_120hpf_ActivityScore_legacy” for “96-well plate.Tanguay_ZF_120hpf_NC_legacy”, “of developmental malformations and mortality” for “of zebrafish development”, “microscopy and combines scoring from 18 other assay components measuring more specific morphologies.Data” for “microscopy of developing zebrafish embryos.Data”, “component Tanguay_ZF_120hpf_ActivityScore_legacy” for “component Tanguay_ZF_120hpf_NC_legacy”, “endpoint, Tanguay_ZF_120hpf_ActivityScore_legacy,” for “endpoint, Tanguay_ZF_120hpf_NC_legacy,”, “embryonic morphogenesis and mortality.” for “embryonic notochord morphogenesis.”
# as §2
# [7] = CEETOX_H295R_MTT_cell_viability: Viability Assessment in the CeeTox HT-H295R MTT Assay (AID 2283718; active = hit-call score of the fitted dose curve at least 0.9, where 1 is the maximum; inactive = score below 0.9;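 as to AC50: curve fitted both ways so AC50 may mark viability loss or gain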)
# How it was run: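 MTT reduction (0.5 mg/ml, 4 h at 37 C; absorbance at 570 and 650 nm) gave viability as background-corrected percent change versus controls. H295R cells had 48 h forskolin (10 uM) prestimulation, then 48 h chemical exposure at 0.1% DMSO.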
# [8] = STM_H9_OrnCyssISnorm_ratio: Stemina devTOX quickPredict H9 human embryonic stem cell (hESC)-based Assay for Ornithine (ORN):Cystine (CYSS) Ratio (AID 2283714)
# How it was run: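 Ratio of internal-standard-normalized ornithine to cystine, measured by UPLC-HRMS in spent media from the last 24 h. H9 cells kept pluripotent, dosed 72 h with daily media and compound renewal; DMSO 0.1% serves as baseline.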
# [9] = STM_H9_OrnithineISnorm_perc: Stemina devTOX quickPredict H9 human embryonic stem cell (hESC)-based Assay for Ornithine (ORN) Metabolite Biomarker, Normalized (AID 2283712; active = hit-call score of the fitted dose curve at least 0.9, where 1 is the maximum; inactive = score below 0.9;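 also: ornithine released into spent medium during last day measured by mass spectrometry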)
# How it was run: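 UPLC-HRMS readout: endogenous ornithine EIC area / 13C-ORN internal standard, then % of 0.1% DMSO median. H9 hESCs (pluripotent), 72h exposure, re-dosed with fresh media q24h; last 24-h spent media, deproteinized in 40% acetonitrile.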
# [10] = STM_H9_CystineISnorm_perc: Stemina devTOX quickPredict H9 human embryonic stem cell (hESC)-based Assay for Cystine (CYSS) Metabolite Biomarker, Normalized (AID 2283713; active = hit-call score of the fitted dose curve at least 0.9, where 1 is the maximum; inactive = score below 0.9)
# How it was run: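 UPLC-HRMS read-out: endogenous cystine peak area in spent medium, normalized to isotope-labeled internal standard and to median of 0.1% DMSO controls. Pluripotent H9 cells, 72h exposure, daily medium/compound replenishment; medium from last 24h sampled.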
smiles,measurement,setting,value
C/C=C/C=C/CCCCCCCO,AC50,[1],25.8 µM (active)
same,AC50,[2],87.2 µM (active)
C1CNCCN1,outcome,[3],inactive
same,outcome,[4],inactive
same,outcome,[5],inactive
same,outcome,[6],inactive
CCOC(=O)C1=NN(c2ccc(Cl)cc2Cl)C(C)(C(=O)OCC)C1 (stereo not given),outcome,[7],inactive
COc1ccc(C(=O)/C(Br)=C\C(=O)O)cc1,AC50,[7],76.4 µM (active)
Cc1ccc([N+](=O)[O-])cc1N,outcome,[3],inactive
same,outcome,[4],inactive
same,outcome,[5],inactive
same,outcome,[6],inactive
CCCCCCCCCCCCc1ccc(O)cc1,AC50,[1],26.2 µM (active)
same,AC50,[2],11.4 µM (active)
C=CC(=O)OCCCCCCOC(=O)C=C,outcome,[7],inactive
C=C[C@@]1(C)CC(=O)[C@]2(O)[C@@]3(C)[C@@H](O)CCC(C)(C)[C@@H]3[C@H](O)[C@H](OC(C)=O)[C@@]2(C)O1,outcome,[7],inactive
CC(CCC(=O)O)(c1ccc(O)cc1)c1ccc(O)cc1,AC50,[1],18.3 µM (active)
same,outcome,[8],inactive
CCCCCCCOC(=O)c1ccc(O)cc1,AC50,[1],52.6 µM (active)
same,AC50,[2],35.7 µM (active)
CCCCC/C=C\C/C=C\CCCCCCCC(=O)O,AC50,[1],43.8 µM (active)
same,AC50,[2],86.4 µM (active)
N#Cc1ccc(C(c2ccc(C#N)cc2)n2cncn2)cc1,outcome,[1],inactive
same,outcome,[7],inactive
CC1=NN(c2ccc(S(=O)(=O)O)cc2)C(=O)C1N=Nc1ccccc1 (stereo not given),outcome,[1],inactive
same,outcome,[2],inactive
O=C(OCc1ccccc1)c1ccc(O)cc1,AC50,[7],10.6 µM (active)
COc1ccc(-c2coc3cc(O)cc(O)c3c2=O)cc1,AC50,[1],21.4 µM (active)
same,AC50,[2],86.5 µM (active)
same,outcome,[7],inactive
CCc1occc(=O)c1O,AC50,[1],31 µM (active)
CC(C)c1ccc(O)c(C(C)C)c1,AC50,[1],29.7 µM (active)
same,AC50,[2],28.4 µM (active)
same,outcome,[7],inactive
CCCCC1C(=O)N(c2ccccc2)N(c2ccccc2)C1=O,AC50,[1],39.6 µM (active)
same,outcome,[2],inactive
same,outcome,[8],inactive
same,outcome,[7],inactive
N#Cc1ccc(C2CCCc3cncn32)cc1 (stereo not given),outcome,[7],inactive
CCCCCCOc1ccc(N)cc1,AC50,[1],0.494 µM (active)
CCCCCCCCCC[N+](C)(CCCCCCCCCC)CCC[Si](OC)(OC)OC,AC50,[1],48.9 µM (active)
same,AC50,[2],16 µM (active)
Nc1ccc(C(=O)O)cc1,outcome,[3],inactive
same,outcome,[4],inactive
same,AC50,[1],3.19 µM (active)
same,outcome,[5],inactive
same,outcome,[6],inactive
CCN1CN(CC)CN(CC)C1,AC50,[7],0.396 µM (active)
CC(C)(c1ccccc1)c1ccc(Nc2ccc(C(C)(C)c3ccccc3)cc2)cc1,AC50,[1],33.8 µM (active)
same,AC50,[7],86 µM (active)
O=S(=O)(O)c1ccc(N=Nc2c(O)ccc3ccccc23)cc1,outcome,[1],inactive
same,AC50,[2],18.1 µM (active)
O=c1c(O)c(-c2ccc(O)cc2O)oc2cc(O)cc(O)c12,AC50,[1],0.337 µM (active)
same,outcome,[2],inactive
COc1ccc(C(=O)c2ccccc2)c(O)c1,outcome,[1],inactive
same,outcome,[2],inactive
same,outcome,[8],inactive
same,outcome,[7],inactive
COC(=O)c1ccccc1C,outcome,[1],inactive
same,outcome,[2],inactive
CN(C)c1ccc2nc3ccc(=[N+](C)C)cc-3sc2c1,AC50,[1],34 µM (active)
same,AC50,[2],13.7 µM (active)
same,AC50,[8],2.34 µM (active)
same,outcome,[7],inactive
c1ccc(Nc2cccc3ccccc23)cc1,AC50,[1],5.32 µM (active)
same,AC50,[2],28.4 µM (active)
CCCC=C(C=O)CC,outcome,[7],inactive
CC1(C)[C@@H]2CC[C@@]1(C)C(=O)C2,outcome,[9],inactive
same,outcome,[10],inactive
Oc1ccccc1Cc1ccccc1O,AC50,[8],60.6 µM (active)
CC(C)(C)NC(=O)[C@H]1CC[C@H]2[C@@H]3CC[C@H]4NC(=O)C=C[C@]4(C)[C@H]3CC[C@]12C,outcome,[7],inactive
COC(=O)C=Cc1ccccc1,outcome,[8],inactive
O=C(O)c1cc(O)c2ccccc2c1O,AC50,[1],30.7 µM (active)
same,AC50,[2],28.6 µM (active)
same,outcome,[7],inactive
